# From PubChem BioAssay AID912 (National Center for Advancing Translational Sciences (NCATS), 2007)
# Where “and” joins values, the source holds several entries; their conditions need not be identical. Equal entries are not always repeated. The campaign covered roughly 70,000 compounds. About 470 (0.67%) were called active. Entries that show only a call come without a potency. Inconclusive results (about 18%) are left out. The sample holds actives, similar compounds and a random draw of the others, so the mix is not that of the screen. The call rests on the fitted dose curve. Some structures have more than one record in an assay (separate samples or runs), and their calls can disagree.
# Experiment: qHTS Assay for Anthrax Lethal Toxin Internalization; further: nearly all actives have a fitted effect of over 50% in size
# Conditions: Cells, FRET ratio (460/530); series mostly up to 40 µM
# Potency means the concentration at half of the fitted maximal effect.
Structure (SMILES),"activity change, negative = inhibition",Potency
COC(=O)NC(c1ccccc1)[C@]1(C(C)=O)CCCC1=O (stereo partly specified),-2.74% [at 8 µM] (inactive),
O=C(O)C1CCCN(S(=O)(=O)c2cccc3cccnc23)C1 (stereo unspecified),inactive,
CC(=O)Oc1ccccc1C(=O)Nc1ncc([N+](=O)[O-])s1,,1.26 µM (active)
O=c1[nH]c(=O)n([C@H]2C[C@H](O)[C@H](CO)O2)cc1Br,inactive,
N#Cc1cccc(-c2nc3cnc(N4CCNCC4)nc3n(C3CC3)c2=O)c1,inactive,
CC(=O)Oc1ccc(C(=O)Nc2nccs2)cc1,inactive,
O=C(O)c1ccc(C(=O)O)c2c(C(=O)O)ccc(C(=O)O)c12,-1.24% [at 8 µM] (inactive),
CCC[C@@H]1C[C@@]1(CCC)C(NC(=O)c1ccc(-c2ccccc2)cc1)c1cccc(Cl)c1 (stereo partly specified),inactive,
O=C(O)CS(=O)c1ccc2c3c(cccc13)C(=O)c1ccccc1-2 (stereo unspecified),1.15% [at 8 µM] (inactive),
CCCCCCCCCCCC(=O)O[C@H](CC(=O)O)C[N+](C)(C)C,inactive,
CCC(Sc1nncn1C)C(=O)Nc1nnc(-c2ccc(Cl)cc2)s1 (stereo unspecified),inactive,
CN1CCc2nc(-c3ccccc3)c(-c3ccccc3)cc2C1,-6.08% [at 8 µM] (inactive),
CC(Cc1ccccc1)C(=O)N(C)Cc1ccccc1 (stereo unspecified),inactive,
O=C(Cl)c1ccc([N+](=O)[O-])cc1,inactive,
CCN1CCCC1CNC(=O)c1cc2c(=O)n(C)c3ccccc3c2n1C (stereo unspecified),,10 µM (active)
C#CCC(C(=O)OC)(C(=O)OC)C(C[N+](=O)[O-])c1ccccc1 (stereo unspecified),2.17% [at 8 µM] (inactive),
COC(=O)[C@@H]1CC[C@H](C)[C@@H](c2ccc(C)cc2)N1C(=O)c1ccc(/C=N\O[C@@H](C)c2cn([C@H](CO)Cc3ccccc3)nn2)cc1,5.23% [at 8 µM] (inactive),
Cn1c2c(c(=O)n(C)c1=O)C1c3ccccc3OCC1C(C)(C)O2 (stereo unspecified),inactive,
C=CCOC(=O)C(C(C)=O)C(NC(=O)OC)c1ccccc1 (stereo unspecified),-6.02% [at 8 µM] (inactive),
COc1ccc(NC(=O)C2CCCN(S(=O)(=O)c3cccc4cccnc34)C2)cc1OC (stereo unspecified),inactive,
CCS(=O)(=O)N(C)[C@@H]1c2cc(C#N)ccc2OC(C)(C)[C@H]1O,inactive,
COc1ccc(/C=C/NC(=O)Cc2ccc(OC)c(OC)c2)cc1,-11.3% [at 8 µM] (inactive),
CC(C)(C)NCC[C@@H](O)c1cc(C(F)(F)F)nc2c(C(F)(F)F)cccc12,-2.37% [at 8 µM] (inactive),
Cc1cccc(NC(=O)COc2ccccc2C)n1,inactive,

Structure (SMILES),"activity change, negative = inhibition",Potency
Cc1ccccc1S(=O)(=O)Cc1ccc(C(=O)NCCN2CCCCC2C)o1 (stereo unspecified),inactive,
COC(=O)[C@@]1(Cc2ccccc2)[C@H]2c3cc(C(=O)N(C)C)n(CCSCCO)c3C[C@H]2CN1C(=O)c1ccccc1,inactive,
Cc1cc(C)c2nc3c(c([C@H](O)[C@@H]4CCCCN4)c2c1)CC/C3=C/c1ccc(Cl)cc1,-12.7% [at 8 µM] (inactive),
Cc1cc(C(=O)O)ccc1[N+](=O)[O-],inactive,
CC1(C)Cc2ccccc2-c2nc(CN3CCOCC3)[nH]c(=O)c21,inactive,
CCCOC(=O)Nc1ccccc1C(N)=O,inactive,
O=C1C[C@@H](O)[C@@H](O)[C@H]2[C@@H]3C(=O)N(Cc4ccc5c(c4)OCO5)C(=O)[C@@H]3CC[C@H]12,3.37% [at 8 µM] (inactive) and -9.87% [at 8 µM] (inactive),
CCCCCCOC(=O)NCC(O)c1ccccc1 (stereo unspecified),inactive,
COC(=O)C1(C)C=CCN1C(=O)c1ccccc1 (stereo unspecified),inactive,
CCOC(=O)C1Cn2c(nc3c(c2=O)C(C)(CC)Cc2ccccc2-3)S1 (stereo unspecified),,6.31 µM (active)
COC(=O)C1(C)C=CC2(CCCCC2)N1C(C)=O (stereo unspecified),inactive,
Cc1c(NC(=O)Nc2ccccc2Cl)sc(=S)n1C,inactive,
CN1[C@@H]2CC[C@H]1CC(OC(=O)c1cc(Cl)cc(Cl)c1)C2 (stereo partly specified),,inactive and 15.8 µM (active)
Nc1cc(OC(=O)c2ccccc2Br)nn1S(=O)(=O)c1ccccc1,,10 µM (active)
Cc1nn(Cc2ccc(Cl)c(Cl)c2)c(C)c1NC(=O)c1cc(C2CC2)on1,inactive,
CN(CCCNC(=O)CN1C(=O)CC(C)(C)S(=O)(=O)c2ccccc21)C1CCCCC1,inactive,
COC(=O)c1ccc(C(NC(=O)OCc2ccccc2)/C(C)=C/[C@@H](C)C(=O)NCc2cc(C)on2)cc1 (stereo partly specified),inactive,
S=c1c2[nH]cnc2ncn1CCSc1ncnc2nc[nH]c12,-7.68% [at 8 µM] (inactive),
CCCC(Cl)CCCC(Cl)CCC(Cl)CCC(Cl)CCC(Cl)CCCC(Cl)CCC (stereo unspecified),inactive,
CCOC(=O)Cn1c(CN(Cc2ccccc2)Cc2ccccc2)nc2c1c(=O)[nH]c(=O)n2C,inactive,
c1cncc(-c2nc(N3CCNCC3)c3ccccc3n2)c1,inactive,
Cc1cccc(Br)c1,inactive,
CSc1ccc(-c2c(C#N)c(N)nc3c2c(C)nn3-c2ccccc2)cc1,,1.26 µM (active)
CC(C(=O)O)N1C(=O)c2cccc3cccc1c23 (stereo unspecified),inactive,

Structure (SMILES),"activity change, negative = inhibition",Potency
COc1ccccc1N1CCN(C[C@@H]2CN3C(=O)N(C)c4ccccc4C3=N2)CC1,inactive,
O=C(Cl)c1ccccc1[N+](=O)[O-],inactive,
CCCN(C/C=C\I)[C@@H]1CCc2cccc(O)c2C1,inactive,
O=C(NCCc1ccc2c(c1)OCCO2)c1cc2ccccc2o1,,12.6 µM (active)
Cc1c(C)c2c(c(C)c1O)CC[C@@](C)(CN1CCN(c3cc(N4CCCC4)nc(N4CCCC4)n3)CC1)O2,inactive,
COCCn1c(=O)c(C)nc2cnc(N(C)C)nc21,inactive,
C[N+](C)(CCCCCC[N+](C)(C)CCCN1C(=O)c2cccc3cccc(c23)C1=O)CCCN1C(=O)c2cccc3cccc(c23)C1=O,inactive,
C1CCC2OC2C1 (stereo unspecified),inactive,
CC(C)=CCC/C(C)=C/CO/N=C1/C[C@@H](O)[C@@H](O)[C@@H]2[C@@H]3C(=O)N(C(C)(C)C)C(=O)[C@H]3CC[C@H]12,4.39% [at 1.6 µM] (inactive),
O=C(O)COc1c(Cl)cc(Cl)c2cccnc12,10.5% [at 8 µM] (inactive),
CC1(C)OC(C(O)(c2ccccc2)c2ccccc2)C(C(O)(c2ccccc2)c2ccccc2)O1 (stereo unspecified),-5.79% [at 8 µM] (inactive),
O=C(c1ccncc1)N1CCC2(CCN(Cc3cc(C(F)(F)F)cc(C(F)(F)F)c3)CC2)CC1,inactive,
CC(C)CO/N=C1/C[C@@H](O)[C@@H](O)[C@@H]2[C@@H]3C(=O)N(C[C@@H]4CCCO4)C(=O)[C@H]3CC[C@@H]12,0.14% [at 8 µM] (inactive),
N[C@@H](C(=O)O)c1ccc(P(=O)(O)O)cc1,inactive,
CC(C)(C)c1ccc(OC2C=CC(C#Cc3ccccc3)OC2CO)cc1 (stereo unspecified),-3.38% [at 8 µM] (inactive),
N#Cc1nc(Cc2ccccc2)oc1NCCc1ccccc1,inactive,
CCCn1c(-c2ccc(F)cc2)nc2c(NCC3CCCN3CC)nc(C)nc21 (stereo unspecified),inactive,
C/C(CCN1CCCCc2nc(C)c(C)cc21)=N\O[C@@H](C)c1cn([C@@H]2COC[C@@H]2O)nn1,16% [at 8 µM] (inactive),
Cn1c(=O)n2n(c1=O)[C@H]1[C@H](O)[C@H]3O[C@H]3C(=O)[C@H]1CC2,12.4% [at 8 µM] (inactive),
Brc1cc(Br)c(Oc2cc(Br)c(Br)cc2Br)cc1Br,,1 µM (active)
O=C(COc1ccccc1Cl)Nn1cnnc1,inactive,
CC(=O)OCC1OC(C#Cc2ccccc2Cl)C=CC1OC(C)=O (stereo unspecified),-7.54% [at 8 µM] (inactive),
CSc1nnc2c(n1)OC(c1cn(C)c3ccccc13)N(C(C)=O)c1ccccc1-2 (stereo unspecified),inactive,
COCCNC(=O)COc1ccc(C)c(C)c1,inactive,

Structure (SMILES),"activity change, negative = inhibition",Potency
Cc1sc2c(c1C)c(=O)n(-c1ccccc1)c1nncn21,inactive,
CCCC[C@@H]1C[C@H]1C(NC(=O)c1ccco1)c1ccc(C(=O)OC)cc1 (stereo partly specified),inactive,
COc1cccc(-c2cc(NCCc3c[nH]c4ccc(OC)cc34)ncn2)c1,,10 µM (active)
COc1ccccc1C(=O)C(O)c1ccccc1OC (stereo unspecified),inactive,
COc1ncc2nc(-c3ccc(Cl)cc3)c(=O)n(C)c2n1,inactive,
O=C1[C@H]2[C@H]3[C@H](O)[C@H](O)C/C(=N/OCc4ccccc4)[C@H]3CC[C@@H]2C(=O)N1Cc1ccccc1,0.866% [at 1.6 µM] (inactive),
COC(=O)CCCCCN1C(=O)NC(c2ccc(-c3ccccc3)cc2)C(C(=O)OCc2ccccc2)=C1C (stereo unspecified),inactive,
COc1ccc(N)c(OC)c1,inactive,
CC(N)=NCc1cccc(CN)c1,inactive,
CC(C)CSC[C@@H]1O[C@H](n2cnc3c(N)nccc32)[C@H](O)[C@@H]1O,-14.1% [at 8 µM] (inactive),
CO[C@H]1COC(=O)[C@@H](C)NC(=O)C/C=C\[C@@H](C)[C@H](OC)COC(=O)C/C=C\[C@@H]1C,5.17% [at 8 µM] (inactive),
CCCCCCCCCCCC(=O)O,inactive,
CO[C@@H]1COC(=O)[C@H](Cc2ccccc2)NC(=O)C/C=C\[C@@H](C)[C@H](OC)COC(=O)[C@@H](C)NC(=O)C/C=C\[C@H]1C,5.09% [at 1.6 µM] (inactive) and -1.18% [at 8 µM] (inactive),
CCCCC[C@H](O)CCCC(=O)O,inactive,
Nc1ccccc1N,inactive,
CCCn1c(C)nc2c(NCCCCN(CC)CC)nc(C)nc21,inactive,
COc1ccccc1CNc1ccnc(-c2c(C)noc2C)n1,inactive,
CC(=O)c1c(O)c(C)c(O)c(Cc2c(O)c3c(c(C(=O)/C=C\c4ccccc4)c2O)OC(C)(C)C=C3)c1O,,15.8 µM (active)
CN1CCN(CCCNC(=O)c2cc3c(=O)oc4ccccc4c3s2)CC1,inactive,
CCC[C@@H]1C[C@@]1(CCC)[C@@H](NC(=O)c1ccccc1)c1ccc(C(=O)OC)cc1,inactive,
Cc1nc2ccccc2c(=O)n1CCCn1ccnc1,inactive,
CC(C)C[C@H](NC(=O)NCCc1ccc(Cl)cc1)C(=O)O,inactive,
Cc1cc(N2CCCCC2)nc2ccc(Cc3ccc4nc(N5CCCCC5)cc(C)c4c3)cc12,3.79% [at 8 µM] (inactive),
CCCCC(CC)CN (stereo unspecified),inactive,
